Data as given in PubChem BioAssay (EPA / NIEHS).
Some structures have more than one record in an assay (separate samples or runs), and their calls can disagree. Calls of active or inactive are those of the source. Rule for the calls: active = hit-call score of the fitted dose curve at least 0.9, where 1 is the maximum; inactive = score below 0.9.

The molecules below were run against Myc proto-oncogene protein (Homo sapiens) (UniProt P01106) (assay: ATG_Myc_CIS: Attagene CIS-FACTORIAL HepG2 Assay for human Myelocytomatosis (Myc) Proto-Oncogene Transcription Factor (AID 2282990)). Conditions: HepG2, Attagene cis-reporter transcription factor activity; actives raise or lower the signal.
Experimental: ATG_CIS is a cell-based, multiplexed-readout assay that uses HepG2, a human liver cell line, with measurements taken at 24 hours after chemical dosing in a 24-well plate.ATG_Myc_CIS is one of 52 assay component(s) measured or calculated from the ATG_CIS assay. It is designed to make measurements of mRNA induction, a form of inducible reporter, as detected with fluorescence intensity signals by Reverse transcription polymerase chain reaction (RT-PCR) and Capillary electrophoresis technology.Data from the assay component ATG_Myc_CIS was analyzed into 1 assay endpoint. This assay endpoint, ATG_Myc_CIS, was analyzed with bidirectional fitting relative to DMSO as the negative control and baseline of activity. Using a type of inducible reporter, measures of mRNA for gain or loss-of-signal activity can be used to understand the reporter gene at the transcription factor-level as they relate to the gene MYC. Furthermore, this assay endpoint can be referred to as a primary readout, because this assay has produced multiple assay endpoints where this one serves a reporter gene function. To generalize the intended target to other relatable targets, this assay endpoint is annotated to the dna binding intended target family, where the subfamily is basic helix-loop-helix leucine zipper.
Human liver HepG2 cells are transiently transfected with multiple reporter transcription units (MRTUs) in 6-well plates using FuGene 6 reagent (Roche; 3 ml FuGene/1 mg DNA). The MRTU constructs are regulated by a cis-regulating element (promoter). […] A major difference between the CIS and TRANS system is that in CIS activities of endogenous TFs are measured, whereas the TRANS assay evaluates changes in activities of exogenous, chimeric NR-Gal4 proteins. […] At the end of 24 hour incubation, total RNA was isolated using TriZol reagent (Invitrogen). The isolated RNA is then reverse-transcribed using oligo(dT) primer and Mo-MLV reverse transcriptase (Invitrogen) with DNAse I (Ambion) treatment for 30 min. The one-tenth of the produced cDNA was amplified by PCR using Taq DNA polymerase (Invitrogen) and two reporter sequence-specific primers. The PCR products were fluorescently labeled by primer extension with 6-arboxyfluorescein (6-FAM) 5'-labeled reporter sequence-specific primer (2 min at 95 C, 20 s at 68 C and 10 min at 72 C) and these products were digested with 5U of HpaI (New England Biolabs) for 2h at 37 C. The fragments were purified using Qiaquick PCR columns (Qiagen), analyzed on an ABI 3130xL genetic analyzer (Applied Biosystems) with peak positions identified by using a set of X-rhodamine (ROX)-labeled MapMarker1000 molecular weight standards (BioVentures). The raw capillary electrophoresis data was processed using Attagraph software (Attagene).

Sequence of Myc proto-oncogene protein (Homo sapiens) (P01106 whole entry, looked up): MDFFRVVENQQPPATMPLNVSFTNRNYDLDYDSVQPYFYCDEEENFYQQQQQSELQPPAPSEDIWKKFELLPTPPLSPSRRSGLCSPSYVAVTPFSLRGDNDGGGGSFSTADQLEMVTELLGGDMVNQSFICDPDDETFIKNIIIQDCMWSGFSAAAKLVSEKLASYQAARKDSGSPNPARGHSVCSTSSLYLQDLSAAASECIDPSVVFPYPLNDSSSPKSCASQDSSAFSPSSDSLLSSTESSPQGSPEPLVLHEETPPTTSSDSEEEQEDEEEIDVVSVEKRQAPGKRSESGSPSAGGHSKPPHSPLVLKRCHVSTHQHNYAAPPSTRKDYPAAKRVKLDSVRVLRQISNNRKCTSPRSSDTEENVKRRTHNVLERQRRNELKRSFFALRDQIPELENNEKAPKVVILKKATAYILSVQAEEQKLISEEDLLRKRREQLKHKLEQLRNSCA

Structure (SMILES)	outcome	AC50
O=C(O)C(F)(F)C(F)(F)C(F)(F)C(F)(F)C(F)(F)C(F)(F)C(F)(F)C(F)(F)C(F)(F)C(F)(F)C(F)(F)C(F)(F)F	inactive	
CCc1ccc(C(c2ccc(CC)cc2)C(Cl)Cl)cc1	inactive	
FC(F)(Br)C(F)(F)C(F)(F)C(F)(F)C(F)(F)C(F)(F)Br	inactive	
FC(F)(F)C(F)(F)C(F)(F)C(F)(F)CCI	inactive	
CC(Cc1ccc(O)c(O)c1)C(C)Cc1ccc(O)c(O)c1 (stereo not given)	inactive	
FC(F)(I)C(F)(F)C(F)(F)C(F)(F)I	inactive	
C=C(C)C(=O)OCC(F)(F)C(F)(F)C(F)(F)C(F)(F)C(F)(F)C(F)(F)C(F)(F)F	inactive	
C#C[C@]1(O)CC[C@H]2[C@@H]3CCc4cc(OC)ccc4[C@H]3CC[C@@]21C	inactive	
FC(F)(F)C(F)(F)C(F)(F)C(F)(F)C(F)(F)C(F)(F)C(F)(F)Br	inactive	
CCN(Cc1cccc(S(=O)(=O)O)c1)c1ccc(C(=C2C=CC(=[N+](CC)Cc3cccc(S(=O)(=O)O)c3)C=C2)c2ccc(O)cc2S(=O)(=O)[O-])cc1	inactive	
OCC(F)(F)C(F)(F)C(F)(F)C(F)(F)C(F)(F)C(F)(F)F	inactive	
C=C(C)C(=O)OCC(F)(F)C(F)(F)C(F)(F)F	inactive	
COC(OC(C)=O)c1ccccc1 (stereo not given)	inactive	
CN(C)Cc1ccccc1O	inactive	
OCCCC(F)(F)C(F)(F)C(F)(F)C(F)(F)C(F)(F)C(F)(F)C(F)(F)F	inactive	79.9 µM (active)
CCCCOc1ccc(N)cc1	inactive	
OCC(F)(F)C(F)(F)C(F)(F)C(F)F	inactive	
C=CC(F)(F)C(F)(F)C(F)(F)C(F)(F)C(F)(F)C(F)(F)C(F)(F)C(F)(F)F	inactive	
COC(=O)C1CCC(C(=O)OC)CC1 (stereo not given)	inactive	
COC(=O)CCC(F)(F)C(F)(F)C(F)(F)C(F)(F)F	inactive	

Structure (SMILES)	outcome	AC50
O=C(O)C(F)(F)C(F)(F)OC(F)(F)F	inactive	
OC[C@@H](O)[C@@H](O)[C@H](O)[C@@H](O)CO	inactive	
CCCCOCCOCCOC(=O)CCCCC(=O)OCCOCCOCCCC	inactive	
O[Si](c1ccccc1)(c1ccccc1)c1ccccc1	inactive	
NC(=O)C(F)(F)C(F)(F)C(F)(F)C(F)(F)F	inactive	
CC(C)=CCCC(C)CCOC(=O)C(C)C (stereo not given)	inactive	
CC(C)(C)C(=O)CC(=O)C(F)(F)C(F)(F)C(F)(F)F	inactive	
CO[Si](OC)(c1ccccc1)c1ccccc1	inactive	
CCCCNc1ccccc1	inactive	
O=S(=O)(OCC(F)F)C(F)(F)F	inactive	
CCCCC(CC)COP(=O)(O)OCC(CC)CCCC (stereo not given)	inactive	
OCC(F)(F)C(F)(F)C(F)(F)F	inactive	
c1ccc(-c2ccccc2-c2ccccc2)cc1	inactive	
CCO[Si](CCC(F)(F)C(F)(F)C(F)(F)C(F)(F)C(F)(F)C(F)(F)F)(OCC)OCC	inactive	
Nc1ccc(S(=O)(=O)Nc2nccs2)cc1	inactive	
O=C(OCCOCCOCCOC(=O)c1ccccc1)c1ccccc1	inactive	
O=C(O)C(F)(F)C(F)(F)C(F)(F)C(F)(F)C(F)(F)C(F)(F)C(F)(F)C(F)(F)C(F)(F)C(F)F	inactive	
O=C(O)C(F)(F)C(F)(F)C(F)(F)C(F)(F)C(F)(F)C(F)(F)C(F)(F)C(F)(F)C(F)(F)C(F)(F)C(F)(F)C(F)(F)C(F)(F)F	inactive	
O=C(O)C(F)(OC(F)(F)C(F)(OC(F)(F)C(F)(OC(F)(F)C(F)(F)C(F)(F)F)C(F)(F)F)C(F)(F)F)C(F)(F)F (stereo not given)	inactive	
